# Data: PubChem BioAssay (EPA / NIEHS)
# “And” between values parts separate entries of the source, which are not always exact repeats. Identical values can stand only once. The source made the active and inactive calls. The calls were made as follows: active = hit-call score of the fitted dose curve at least 0.9, where 1 is the maximum; inactive = score below 0.9.
# Read-out: Macrophage colony-stimulating factor (MCSF), CSF1 (gene 1435)
# Assay: BSK_LPS_MCSF: BioMAP Diversity Plus: LPS Assay for Macrophage colony-stimulating factor (MCSF) Biomarker Activity (AID 2283083)
# Conditions: primary human HUVEC with PBMC; actives raise or lower the signal
# Method: BSK_LPS is a cell-based, multiplexed-readout assay that uses umbilical vein endothelium and peripheral blood mononuclear cells, a human vascular primary cell co-culture, with measurements taken at 24 hours after chemical dosing in a 96-well plate.BSK_LPS_MCSF is an assay component measured in the BSK_LPS assay. It measures M-CSF antibody related to regulation of gene expression using ELISA technology.Data from the assay component BSK_LPS_MCSF was analyzed into 1 assay endpoint. This assay endpoint, BSK_LPS_MCSF, was analyzed with bidirectional fitting relative to DMSO as the negative control and baseline of activity. Using a type of binding reporter, gain or loss-of-signal activity can be used to understand changes in the signaling as they relate to the gene CSF1. Furthermore, this assay endpoint can be referred to as a primary readout, because this assay has produced multiple assay endpoints where this one serves a signaling function. To generalize the intended target to other relatable targets, this assay endpoint is annotated to the cytokine intended target family, where the subfamily is colony stimulating factor.
# The levels of cell surface (or secreted, indicated by the prefix "s") biomarker endpoints were measured by ELISA. Overt cytotoxicity to cells in confluent adherent cultures (all systems other than the BT system) was assessed by measuring total protein levels using sulforhodamine B (SRB) staining in parallel cultures at the time of biomarker measurements, indicated as SRB endpoints. For proliferation assays for adherent cell types, individual cell types are cultured at sub-confluence and relative cell numbers quantified by SRB staining at time points optimized for each system (48 h: 3C and CASM3C systems; 72 h: BT and HDF3CGF systems; 96 h: SAg system). SRB was performed by staining cells with 0.1% SRB after fixation with 10% TCA and reading wells at 560 nm.Viability and proliferation of PBMC (T cells) was quantified by Alamar Blue reduction for the SAg and BT systems. For PBMC viability (referred to as PBMC Cytotoxicity within the assay endpoint names), cells were plated (75,000/well in a 96-well plate) and then chemical samples added for 1 h before addition of activators, SEB and TSST-1 (20 ng/mL final concentration each). Cells were incubated for 90 h. Then, Alamar Blue (20 uL/well) (Invitrogen, Cat DAL1100) was added for 6 h, and the plates were read with a fluorescence microplate reader at 546/580 nm (excitation/emission). For PBMC proliferation, cells were plated and activated as above but incubated for only 16 h prior to addition of Alamar Blue. Plates were read after 6 h.
Structure (SMILES),outcome,AC50
CCOC(=O)CC(SP(=S)(OC)OC)C(=O)OCC (stereo not given),inactive,
CNC(=O)ON=CC(C)(C)SC,inactive,
CON(C)C(=O)Nc1ccc(Cl)c(Cl)c1,,7.53 µM (active)
CCON=C(CC)C1=C(O)CC(c2c(C)cc(C)cc2C)CC1=O (stereo not given),inactive,
COc1nc(C)nc(NC(=O)NS(=O)(=O)c2ccccc2Cl)n1,inactive,
COc1cnc(OC)n2nc(NS(=O)(=O)c3c(OCC(F)F)cccc3C(F)(F)F)nc12,inactive,
CCCCC(CC)COC(=O)c1ccccc1C(=O)OCC(CC)CCCC (stereo not given),,4.51 µM (active)
CC(C)Oc1cc(-n2nc(C(C)(C)C)oc2=O)c(Cl)cc1Cl,,32.7 µM (active)
CC(Oc1ccc(Cl)cc1Cl)C(=O)O (stereo not given),inactive,
CC(C)(C)c1ccc(CSc2cnn(C(C)(C)C)c(=O)c2Cl)cc1,,9.19 µM (active)
OC(c1ccc(Cl)cc1)(c1cncnc1)c1ccccc1Cl (stereo not given),inactive,
C=CCC1=C(C)C(OC(=O)C2C(C=C(C)C)C2(C)C)CC1=O (stereo not given),,24.4 µM (active) [middle of 4 runs]
CC1=C(C(=O)Nc2ccccc2)SCCO1,inactive,
C=CC1(C)OC(=O)N(c2cc(Cl)cc(Cl)c2)C1=O (stereo not given),inactive,
CS/C(C)=N/OC(=O)N(C)SN(C)C(=O)O/N=C(\C)SC,,28.2 µM (active)
Cc1c(F)c(F)c(COC(=O)C2C(/C=C(\Cl)C(F)(F)F)C2(C)C)c(F)c1F (stereo not given),,12.7 µM (active)
CCOC(=O)C(Cl)Cc1cc(-n2nc(C)n(C(F)F)c2=O)c(F)cc1Cl (stereo not given),inactive,
CCOP(=S)(OCC)SCn1c(=O)oc2cc(Cl)ccc21,,11.1 µM (active)
COC(=O)C(C)Oc1ccc(Oc2ccc(Cl)cc2Cl)cc1 (stereo not given),inactive,
C#CCOS(=O)OC1CCCCC1Oc1ccc(C(C)(C)C)cc1 (stereo not given),,15.8 µM (active)

Structure (SMILES),outcome,AC50
CCCN(CCC)c1c([N+](=O)[O-])cc(S(N)(=O)=O)cc1[N+](=O)[O-],,32.3 µM (active) [middle of 4 runs]
N#Cc1cc(Br)c(O)c(Br)c1,,4.08 µM (active)
CCNc1nc(Cl)nc(NCC)n1,inactive,
N#CC(CCc1ccc(Cl)cc1)(Cn1cncn1)c1ccccc1 (stereo not given),inactive,
O=C(Nc1ccccc1)Nc1ccnc(Cl)c1,inactive,
CC1COC(Cn2cncn2)(c2ccc(Oc3ccc(Cl)cc3)cc2Cl)O1 (stereo not given),,27.6 µM (active)
Cc1cc(Cl)ccc1OCC(=O)O,inactive,
C=CCC1=C(C)[C@@H](OC(=O)[C@@H]2[C@@H](C=C(C)C)C2(C)C)CC1=O,,26.9 µM (active)
COP(=S)(OC)Oc1nc(Cl)c(Cl)cc1Cl,inactive,
COc1nc(NC(C)C)nc(NC(C)C)n1,inactive,
CCNc1nc(Cl)nc(NC(C)C)n1,inactive,
Oc1ccccc1-c1ccccc1,inactive,
CCOc1cc(Oc2ccc(C(F)(F)F)cc2Cl)ccc1[N+](=O)[O-],,5.45 µM (active)
Cc1ccc(-c2c(Cl)nc(C#N)n2S(=O)(=O)N(C)C)cc1,,31.5 µM (active)
CCCCOC(=O)c1ccccc1C(=O)OCCCC,inactive,
COC(=O)N(OC)c1ccccc1COc1ccn(-c2ccc(Cl)cc2)n1,,14.1 µM (active)
N#Cc1nn(-c2c(Cl)cc(C(F)(F)F)cc2Cl)c(N)c1S(=O)C(F)(F)F (stereo not given),,20 µM (active)
CCCCNC(=O)OCC#CI,,20 µM (active) and 17.1 µM (active)
CCc1nn(C)c(C(=O)NCc2ccc(C(C)(C)C)cc2)c1Cl,,13.4 µM (active)
CC(C)C1(C)N=C(c2nc3ccccc3cc2C(=O)O)NC1=O (stereo not given),,2.62 µM (active)
